EBV LMP1 NFkB – Epstein-Barr LMP1 NF-kappaB reporter inhibition; LMP1-induced NF-kappaB luciferase reporter cells, luminescence; inhibition, % at 12.5 µM; 0.69% of 350,000 active; in the data active = inhibition above about 41%;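 also: 0% = neutral control wells and 100% = reference inhibitor control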
TRPM1 prom inh – MITF TRPM1 promoter inhibition in SK-MEL-5 cells | AID 488899 | 0.83% of 330,000 active | SK-MEL-5 TRPM1 promoter luciferase, 24 h | inhibition, % at 12.5 µM;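 active = mean inhibition across replicates of 60% or more, whatever share of single replicates reaches that level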
TROY NFkB inh – blocks TROY-dependent signaling in reporter cells; Q293 LMP1-TROYcd NF-kB luciferase reporter, 4 h; inhibition, % at 10 µM; 0.98% of 360,000 active; AID 1347056;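 active = compounds whose plate-normalised and pattern-corrected inhibition of the luciferase reporter signal at the single screening dose is 50% or more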
Peg3 prom inh – Peg3 promoter activity inhibition; HeLa PEG-Prom luciferase reporter, luminescence, overnight; inhibition, % at 20 µM; 1.7% of 360,000 active;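 active = inhibition of at least 50% at 20 µM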
Shn3 3UTR inh – Schnurri-3 reporter inhibition in Clone20 osteoblasts; Clone20 osteoblast Shn3 3'UTR firefly luciferase, 24 h; inhibition, % at 12.5 µM; 0.52% of 360,000 active; AID 588674;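 active = mean inhibition of at least 75% with every replicate also reaching 75%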;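 also: 0% = median of neutral control wells and 100% = pilot-screen positive control compound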
TWEAK Fn14 block – TWEAK-Fn14 signaling inhibition; TWEAK-stimulated Fn14 reporter cells, luciferase luminescence, 8 h; inhibition, % at 10 µM; 2% of 360,000 active; in the data active = inhibition above about 50%
Active calls of the source: *; . = no result shown. Hits are enriched below; roughly 4.1% of the tested compounds scored in any of these assays.

SMILES	EBV LMP1 NFkB	TRPM1 prom inh	TROY NFkB inh	Peg3 prom inh	Shn3 3UTR inh	TWEAK Fn14 block
Cc1ccc(NC(=O)c2cc(S(=O)(=O)N3CCOCC3)ccc2Cl)cc1S(=O)(=O)N1CCOCC1	1.5	-2.6	-30.6	11.8	-12.6	-0.1
CSc1nc(C(=O)N2CCCC(Nc3ccc(C)c(C)c3)C2)cs1 (stereo not drawn)	-9.2	3.4	-23.1	4.2	-0.6	-24.7
NC(=O)c1nsc(C(=O)N(c2cccc(O)c2)C(C(=O)NC2CCCC2)c2ccc(Cl)cc2)c1N (stereo not drawn)	5.3	6.8	22.0	31.4	-4.7	18.4
Cc1ccc(-c2nn(-c3ccccc3)cc2CNCc2ccccc2)cc1	-12.7	-3.8	-12.0	52.9*	43.8	-29.8
CCCCC[C@H](O)/C=C/[C@H]1CCC(=O)[C@@H]1CCCCCCC(=O)N1CCCCC1CO (stereo partly drawn)	10.5	13.3	37.3	63.2*	28.3	31.3
CCCC1(CCC)NC(=O)N(CC(=O)c2cc(C)n(-c3ccc4c(c3)OCO4)c2C)C1=O	-30.7	-11.6	-25.6	-7.4	13.9	-1.5
COc1ccc(N/C=C\C(=O)c2ccc3ccccc3c2)cc1	-22.1	-87.0	-26.4	-185.1	-97.0	-16.8
CCNC(=S)NNC(=O)c1ccccn1	1.3	12.0	8.4	1.5	5.2	-15.1
COc1ccc(CN(C)C(=O)c2ccc(OCC(=O)Nc3cccc(C(F)(F)F)c3)c(OC)c2)cc1	9.2	.	30.4	8.9	49.6	52.0*
O=C(Cc1ccccc1F)Nc1nc(-c2ccc(F)c(F)c2)cs1	-23.2	-83.6	72.0*	-114.6	-24.2	22.5
CCCCCn1ccc(=N)cc1	12.7	19.8	19.9	12.2	32.2	19.6
O=C(N/N=C/c1ccccn1)c1ccco1	-2.7	-5.4	-20.8	-28.8	-10.7	-13.0
Cc1cc(S(=O)(=O)NCc2ccccc2)ccc1OCC(=O)Nc1cccc([N+](=O)[O-])c1	11.3	-3.2	41.5	31.9	75.2	51.9*
Fc1cccc(Cl)c1CNc1ccc(N2CCCC2)cc1	-5.0	23.6	17.4	-15.6	29.8	56.9*
Cc1ccc(S(=O)(=O)N2CCN(C(=O)c3ccccc3Cc3ccccc3)CC2)c(C)c1	1.2	-3.1	2.9	19.0	13.9	16.6
O=C(c1cc(C(=O)N2CCCC2)cc([N+](=O)[O-])c1)N1CCCC1	-6.1	2.6	20.0	14.1	-3.9	11.7
OCCN1CCN(CC(O)COc2ccc(C34CC5CC(CC(C5)C3)C4)cc2)CC1 (stereo not drawn)	-8.5	22.3	-50.5	113.9*	-8.2	-129.0
Cc1ccc(N/C(N)=N/c2nc(C)cc(N3CCCCC3)n2)c(C)c1	14.5	24.3	61.4*	90.8*	96.3*	5.4
Cc1cccc(C(=O)NCC(=O)NC(C)CCc2ccccc2)c1 (stereo not drawn)	6.9	16.7	0.6	14.9	-1.3	14.1
N/C(=N\OC(=O)c1cccc([N+](=O)[O-])c1)c1ccccn1	12.1	-7.9	9.5	-173.3	-22.3	23.2
CCCc1cc(C(=O)OCC(=O)N2CCN(c3ccc(OC)cc3)CC2)sc1C	-7.2	11.9	10.6	24.3	9.6	-1.5
Oc1ccc(Nc2nc(N3CCCC3)c3ccccc3n2)cc1	-11.6	27.6	-22.6	99.5*	9.1	-149.9
CCC1(c2ccccc2)NC(=O)N(CC(=O)NC2(C#N)CCCCC2)C1=O (stereo not drawn)	1.9	5.5	-6.0	-18.9	0.6	2.6
CC(Oc1ccc(F)cc1)C(=O)Nc1nc(-c2ccccn2)cs1 (stereo not drawn)	14.2	65.3*	74.5*	55.4*	62.3	-93.9
Clc1ccc(-c2nc3ccc(Br)cn3c2Cc2ccsc2)cc1	.	.	-31.1	-126.4	-2.4	-11.9
SMILES	EBV LMP1 NFkB	TRPM1 prom inh	TROY NFkB inh	Peg3 prom inh	Shn3 3UTR inh	TWEAK Fn14 block
Cc1ccc(OCC(=O)N/N=C\c2ccc(C)o2)c([N+](=O)[O-])c1	-4.2	-7.3	-32.3	-2.0	-3.6	-25.9
CCCCCn1c(N)c(-c2nc3ccccc3s2)c2c([N+](=O)[O-])nn(CC)c(=O)c21	7.3	-4.9	9.3	35.2	16.5	83.0*
CS(=O)(=O)c1nc([N+](=O)[O-])nn1CCCc1ccccc1	-2.0	-0.7	22.2	59.5*	-10.4	87.3*
COc1ccc(NC(=O)CSc2nc(-c3ccc(C)cc3)cc(C(F)(F)F)c2C#N)cc1	-23.3	3.2	-2.9	9.9	-20.4	-24.5
O=C1CCc2cc(OCCCCc3nnnn3C3CCCCC3)ccc2N1	73.2*	12.2	15.2	15.4	31.2	-42.4
Cc1nc(-c2ccc(NC(=O)c3ccccc3)cc2)cs1	-6.9	-14.5	19.1	-91.6	-3.2	67.8*
COc1ccc(C2CC(=O)c3sc(NC(C)=O)nc3C2)cc1 (stereo not drawn)	-8.4	-23.2	62.3*	-10.8	-47.0	72.1*
C=CCN(c1ccccc1OC)S(=O)(=O)c1cccc(C(=O)OCC(=O)c2c[nH]c3ccccc23)c1	-2.2	13.9	17.0	27.9	12.4	84.7*
COc1ccc(N/C=C/C(=O)c2ccccc2)cc1	1.7	13.7	39.8	-36.0	5.7	89.6*
COc1ccc(-n2nc(C(=O)NCC(=O)N3CCC(C)CC3)c3ccccc3c2=O)cc1Cl	-18.6	-69.8	-76.9	-114.4	-49.5	-19.2
CCOC(=O)C(C)Oc1nc(Oc2ccccc2)nc(N(C)C)n1 (stereo not drawn)	0.3	9.7	.	25.4	15.8	50.4*
CC(C)(C)C(=O)OCc1nc(-c2ccc(C(F)(F)F)cc2)cs1	-5.7	-23.2	73.3*	-51.8	10.8	-23.7
O=C(c1cc(S(=O)(=O)N2CCOCC2)ccc1Cl)N1CCc2ccccc2C1	-42.9	2.5	21.8	17.7	-4.3	6.6
COc1ccc(OC)c(/C=C2\Oc3cc(OCC(=O)N4CCC(C(=O)O)CC4)ccc3C2=O)c1	0.1	10.6	-17.8	-2.4	-8.6	11.1
O=C(CN1C(=O)c2ccccc2C1=O)NC(Cc1ccccc1)C(=O)O (stereo not drawn)	-8.1	-1.3	13.4	4.7	-7.5	13.6
C(=C\c1nc(N2CCCC2)c2ccccc2n1)/c1ccccc1	-3.7	2.0	-37.6	103.3*	-0.9	-28.3
NS(=O)(=O)c1ccc(Cc2ncc(C(F)(F)F)cc2Cl)s1	-4.7	0.7	-17.2	3.5	13.8	3.9
COCCN(C(=O)COC(=O)c1oc2ccc(OC)cc2c1C)c1c(N)n(Cc2ccccc2)c(=O)[nH]c1=O	3.7	-2.9	-5.9	4.4	-0.9	-15.3
Cc1cc(N2CCC(C)CC2)n2ncc(-c3ccccc3)c2n1	-1.4	-8.2	83.8*	-174.6	-9.9	83.5*
CC(C)(C)CN1CCC(Oc2cccc(C(=O)NCCCOc3cccnc3)c2)CC1	.	-8.2	-4.6	-0.8	56.8	3.5
C#CCOCCOCCOCCNc1nc(N2CCN(C(=O)CCCCCCCCCCNC(=O)[C@H]([C@@H](C)CC)n3cc(CCCCCN)nn3)CC2)nc(N2CCN(C(=O)CCCCCCCCCCNC(=O)[C@H]([C@@H](C)CC)n3cc(CCCCN=C(N)N)nn3)CC2)n1	9.5	98.7*	38.9	71.0*	37.0	41.8
FC(F)(F)c1ccc(-c2csc(-c3ccno3)n2)cc1	-21.7	-12.7	-39.3	-71.2	-22.9	-16.8
C=CCn1c(-c2ccccn2)n[nH]c1=S	.	.	3.0	-4.8	0.4	-9.9
